KB-V1 MDR tox = KB-V1 MDR subline cytotoxicity; KB-V1 MDR cells viability, CellTiter-Glo, 72 h; Potency, µM (series often up to 46.1 µM), actives largely listed as cytotoxic; 400,000 tested, 3.4% active; note: % is set by controls: 0 for no effect and ±100 for the full control effect; nearly all actives have a fitted effect of over 60% in size
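Cells of the MDR subline KB-V1 are plated, dosed with compound at multiple concentrations, and incubated 72 h at 37 degrees C; CellTiter-Glo is then added and luminescence read after 10 min.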
HT1080 IDH1KD tx = kills HT-1080 cells with IDH1 knockdown | HT-1080 IDH1 knockdown viability, ATP luminescence, 48 h | Potency, µM (doses to about 46.1 µM), for inactives: at the highest dose activity, negative = toxicity, actives largely listed as cytotoxic | 360,000 tested, 2% active | AID 686971;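 note: 0% = DMSO wells and -100% = cell-free medium wells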
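Viability of IDH1-knockdown HT-1080 fibrosarcoma cells was assessed by CellTiter-Glo after 48 h at 37 °C with titrated compound; concentration-effect curves were classified by fit quality and response size.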
HT1080NT lethal = kills 2HG-producing HT-1080-NT fibrosarcoma cells | HT-1080-NT fibrosarcoma viability, CellTiter-Glo ATP luminescence, 48 h | Potency, µM (series often up to 46.1 µM), inactives show at the top dose activity, negative = less viability, usual class: cytotoxic | 360,000 tested, 1.6% active;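 note: NT is the 2HG producing partner of a matched IDH1 knockdown line; 0% = DMSO-treated cells and -100% = media-only wells without cells; nearly all actives have a fitted effect of over 55% in size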
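Viability by CellTiter-Glo luminescence after 48 h compound exposure at 37C of HT-1080-NT cells (750/well, RPMI, 5% FBS). % activity scaled between DMSO wells and medium-only wells, then curve-fitted and categorized by curve class.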
MCF10A rereplic = DNA re-replication induction in MCF 10a cells | 350,000 tested, 2.9% active | AID 624296 | MCF 10A DNA re-replication, Hoechst nuclear intensity, 48 h | Potency, µM (series often up to 46.1 µM), for inactives: at the highest dose activity, positive = re-replication, usual class: activators; note: % of control where 0% means no effect; nearly all actives have a fitted effect of over 50% in size
KB-3-1 tox = KB-3-1 parental cell cytotoxicity. KB-3-1 viability, CellTiter-Glo ATP luminescence, 72 h. Potency, µM (top dose mostly 46.1 µM), most hits filed as cytotoxic. 400,000 tested, 1.4% active. AID 1347075; note: % is set by controls: 0 for no effect and ±100 for the full control effect; nearly all actives have a fitted effect of over 60% in size
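Screening of KB-3-1 cells (DMEM, 10% FBS, phenol-red free) ran from lowest to highest compound concentration; after 72 h at 37 °C viability was read luminescently and curves fitted.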
SW480 rerep = DNA re-replication induction in SW480 cells; SW480 DNA re-replication, Hoechst DNA content imaging, 48 h; 340,000 tested, 1.8% active; AID 624297; Potency, µM (series often up to 46.1 µM), inactives show at the top dose re-replication activation, usual class: activators; note: % of control where 0% means no effect; nearly all actives have a fitted effect of over 55% in size
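First, 250 cells per well were seeded. Next, compound or vehicle (23 nL) was pinned in, plates sat 48 hr at 37 C. Finally Hoechst was added for 40 min before fluorescence scanning.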
* marks the source's active call; other numbers are inactive results; i = inactive; ? = inconclusive; · = no result shown; [ ] = another dose, or the depositor's remark. Shown are actives, neighbours in structure and some others; about 8% of the full set was active somewhere. Calls come from the whole dose curve; as a rule, active = well fitted curve in the direction sought with a large enough effect; inconclusive = small, poorly fitted or top-dose-only effect, or another doubt; inactive = no such curve, though single readings can be large; an effect the other way counts as inactive or inconclusive. Potency is the fitted concentration of half-maximal effect.

SMILES	KB-V1 MDR tox	HT1080 IDH1KD tx	HT1080NT lethal	MCF10A rereplic	KB-3-1 tox	SW480 rerep
CC(C)C(NC(=O)c1ccccc1)C(=O)OCc1cc([N+](=O)[O-])cc2c1OCOC2 (stereo not given)	i	-8%	-2%	16%	i	-12%
O=S(=O)(c1ccc(-c2csc(Nc3ccc(Br)cc3)n2)cc1)N1CCCC1	?	?	?	24%	?	9%
COC(=O)c1ccc(OCC2c3cc(OC)c(OC)cc3CCN2C(=O)c2ccccc2F)cc1 (stereo not given)	i	·	·	·	i	·
CCOC(=O)/C=C/C(=O)Nc1ccc(Oc2ccccc2)cc1	i	16µM*	7.3µM*	16µM*	i	18%
Cc1nc(N2CCN(c3ccccn3)CC2)c2c(C)c(C(=O)N3CCN(c4ccccc4F)CC3)sc2n1	21µM*	-4%	-25%	7.3µM*	?	7%
O=C(NCC(c1cccnc1)N1CCN(c2ccccc2)CC1)OCc1ccccc1 (stereo not given)	2.6µM*	3%	11%	15%	i	-4%
CCOc1ccc(-c2cn3nc(CC(C)C)sc3n2)cc1	i	·	·	·	i	·
CCOC(=O)C1CCCN(c2ncnc3c2cnn3-c2ccc(OC)cc2)C1 (stereo not given)	?	15%	7%	8%	i	-8%
COC(=O)c1ccccc1NC(=O)CSc1nc(-c2ccco2)cc(C(F)(F)F)n1	?	3.5µM*	?	0%	?	0%
CC(=O)c1cccc(-n2c(=O)c3c4c(sc3n(Cc3ccccc3Cl)c2=O)CN(C(C)=O)CC4)c1	i	·	·	·	i	·
O=c1[nH]c(=O)n(-c2ccc(F)cc2)c2c1C(C(F)(F)F)(C(F)(F)F)N=C(c1ccc(F)cc1)N2	?	18µM*	15µM*	?	i	?
Cc1cnc(NC(=O)Cc2ccc(S(=O)(=O)N3CCOCC3)s2)s1	23µM*	19%	10%	-1%	i	-5%
Cc1ccc2c(=O)c(C(=O)c3cccc(Cl)c3)cn(CC(=O)NC3CCCCC3)c2n1	i	·	·	·	i	·
COc1ccc(OC)c(N2C(=O)CC(Cc3cc(C)cc(C)c3)C2=O)c1 (stereo not given)	?	?	?	7%	6.5µM*	?
C1=C/C(=C2/C=Cc3ccccc32)c2ccccc2N1	2.3µM*	·	·	·	4.6µM*	·
CCOc1ccc(NC(=O)c2ccc3c(c2)CCN3S(=O)(=O)c2ccc(Cl)cc2)cc1	i	·	·	·	i	·
CCOC(=O)/C=C/C(=O)Nc1cc(S(=O)(=O)Nc2ccc(OC)cc2)ccc1N1CCOCC1	i	-9%	-14%	?	i	16µM*
OCCCCCN=c1cc(-c2ccccc2)oc2ccc(Cl)cc12	?	-27%	-9%	26%	?	19%
CN(C)c1ccc(-c2n(C)c3ccccc3[n+]2C)cc1	i	8.9µM*	5.6µM*	?	2.9µM*	?
Cc1c(C(=O)NC(=S)Nc2ccccc2N2CCCC2)cccc1[N+](=O)[O-]	13µM*	-5%	-2%	9%	i	12%
COc1ccccc1CNCc1ccc(OC)c2ccccc12	?	-58%	15µM*	1%	i	-3%
CCOCCn1c(=O)c2c(nc3n2CCN3c2ccc(C)c(C)c2)n(C)c1=O	i	·	·	·	i	·
CCOC(=O)c1c(CC(C)C)csc1NC=O	4.6µM*	-11%	-11%	?	16µM*	2%
COC(=O)C1=CN(c2ccc(OC)cc2OC)C(N)=C(C#N)C1c1ccccc1F (stereo not given)	?	0.73µM*	1.5µM*	·	1.5µM*	·
